Measured values published in PubChem BioAssay (Tox21).
Inconclusive results are not listed. A call without a number means that no potency is given here. Calls of active or inactive are those of the source. Unless noted, calls come from the whole dose curve.

How the values were obtained:
[1] = Nuclear factor erythroid 2-related factor 2/antioxidant responsive element (Nrf2/ARE) small molecule agonists: qHTS cell viability counter screen in human keratinocytes (AID 1919968; active = well fitted curve in the direction sought with a large enough effect in the repeat runs; an effect the other way counts as inactive or inconclusive; note: nearly all actives have a fitted effect of over 55% in size)
How it was run: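 After a 5 h attachment period, ARE-reporter keratinocytes were dosed with compounds in DMSO and then cultured 23 h at 37 C. Cell viability came from CellTiter-Fluor signal read after a further 1 h.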

[2] = Nuclear factor erythroid 2-related factor 2/antioxidant responsive element (Nrf2/ARE) small molecule agonists: luciferase reporter gene qHTS assay in human keratinocytes (AID 1919969); note: nearly all actives have a fitted effect of over 35% in size; note: potency is the fitted concentration of half-maximal effect
[3] = target: Gonadotropin-releasing hormone receptor (Homo sapiens) (UniProt P30968); assay: Human gonadotropin-releasing hormone receptor (GnRHR) small molecule agonists, calcium flux assay in GnRHR-HEK293 cells (AID 1920063); note: nearly all actives have a fitted effect of over 35% in size
How it was run: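 We seeded human GnRHR-expressing HEK293 cells for 18 hours, loaded them with calcium dye for an hour at 37 C, added test compounds, and recorded fluorescence intensity kinetically for three minutes.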

[4] = target: KiSS-1 receptor (Homo sapiens) (UniProt Q969F8); assay: Human kisspeptin (KISS1R) small molecule agonists, calcium flux assay in KISS1R-HEK293 cells (AID 1920064; active = well fitted curve in the direction sought with a large enough effect in the repeat runs; an effect the other way counts as inactive or inconclusive)
How it was run: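 Kinetic calcium assay, 1 s sampling over 3 min at Ex/Em 480/540, in HEK293 cells engineered with human KISS1R; compounds delivered in DMSO after 1 h dye loading.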

[5] = G protein-coupled receptor (GPCR) small molecule agonists, calcium flux assay: HEK293 wild type cell line counter screen (AID 1920065)
How it was run: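 Calcium-sensitive dye, loaded 1 h at 37 C into cells cultured 18 h, reports compound-evoked calcium release as fluorescence (Ex/Em 480/540), measured over 3 min. Agonist mode; 15-point titrations, triplicate.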

[6] = p53 small molecule agonists, cell-based qHTS assay with human liver microsomes (AID 1963577)
How it was run: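 Cells carrying a p53-responsive bla reporter were rested 5 h (37 C, 5% CO2) before compound transfer. Human liver microsomes plus NADPH, 0.5 mg/mL final apiece, supplied metabolism during the 16 h 37 C exposure.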

[7] = p53 small molecule agonists, cell-based qHTS assay with rat liver microsomes (AID 1963578)
How it was run: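 Fluorescence from a beta-lactamase reporter under a p53 response element was measured after cells had been incubated 16 h at 37 C with test compound and rat liver microsomes plus NADPH (0.5 mg/mL final each).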

[8] = p53 small molecule agonists, cell-based qHTS assay with human liver microsomes: qHTS cell viability counter screen (AID 1963579); note: nearly all actives have a fitted effect of over 45% in size
How it was run: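 Seed p53RE-bla cells at 4,000 per well; incubate 5 h at 37 C; add compound, human liver microsomes and NADPH; incubate 16 h at 37 C; add CellTiter-Glo; after 30 min at room temperature, read luminescence.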

[9] = p53 small molecule agonists, cell-based qHTS assay with rat liver microsomes: qHTS cell viability counter screen (AID 1963580); note: nearly all actives have a fitted effect of over 45% in size
How it was run: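 p53RE-bla HCT-116 cells were exposed 16 h at 37 C to compounds with rat liver microsomes (0.5 mg/mL) and NADPH (0.5 mg/mL). Viability was measured in the same wells as ATP content by CellTiter-Glo luminescence.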

[10] = p53 small molecule agonists, cell-based qHTS assay: qHTS cell viability counter screen (AID 1963581); note: nearly all actives have a fitted effect of over 45% in size
How it was run: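 Following 5 h attachment, HCT-116 p53RE-bla cells took up compound for 16 h at 37 C; the reporter was read with B/G FRET substrate (2 h RT), and viability then via CellTiter-Glo ATP luminescence.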

[11] = p53 small molecule agonists, cell-based qHTS assay (AID 1963582; active = well fitted activation curve with a large enough effect in the signal ratio in the repeat runs, not every such curve was filed as active; the % refers to the signal ratio)
How it was run: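 In this cell-based concentration-response screen, a p53 response element drives beta-lactamase; cells received DMSO-borne compounds after 5 h culture and were incubated a further 16 h before FRET substrate development.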

[12] = target: 5-hydroxytryptamine receptor 2A (Homo sapiens) (UniProt P28223); assay: 5-hydroxytryptamine receptor 2A (HTR2A) small molecule antagonists, cell-based qHTS assay (AID 1963586); note: nearly all actives have a fitted effect of over 45% in size
How it was run: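 Antagonist-mode intracellular calcium assay: DOI (4 nM) added after 5 min compound pre-incubation at room temperature to dye-loaded HTR2A-CHO cells. Fluorescence followed for 3 min, sampled every second.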

[13] = target: 5-hydroxytryptamine receptor 2A (Homo sapiens) (UniProt P28223); assay: 5-hydroxytryptamine receptor 2A (HTR2A) small molecule agonists, cell-based qHTS assay (AID 1963587); note: nearly all actives have a fitted effect of over 30% in size
How it was run: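 CHO cells stably expressing human HTR2A, plated 18 h, loaded with calcium dye 1 h at 37 C. Agonist mode: compounds added and intracellular calcium fluorescence recorded kinetically for 2 min at 1 sec intervals.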

[14] = target: Muscarinic acetylcholine receptor M1 (Homo sapiens) (UniProt P11229); assay: Cholinergic receptor muscarinic 1 (CHRM1) small molecule antagonists, cell-based qHTS assay (AID 1963588); note: nearly all actives have a fitted effect of over 40% in size
How it was run: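 CHRM1-CHO calcium-flux assay, antagonist mode. Cells were seeded 18 h, dye-loaded 1 h at 37 C and given compound for 5 min at RT, then acetylcholine was added at 50nM. FDSS fluorescence was read 3 min; 15 concentrations, three runs.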

[15] = target: Muscarinic acetylcholine receptor M1 (Homo sapiens) (UniProt P11229); assay: Cholinergic receptor muscarinic 1 (CHRM1) small molecule agonists, cell-based qHTS assay (AID 1963589); note: nearly all actives have a fitted effect of over 35% in size
How it was run: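 Measures agonist-induced intracellular calcium rise. Stable human CHRM1 CHO line, 1 h dye load at 37 C, compounds from DMSO, kinetic fluorescence read.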

[16] = cAMP Responsive Elements (CRE) small molecule agonists, cell-based qHTS assay (AID 1963590)
How it was run: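 A CRE-responsive beta-lactamase reporter in HEK 293T cells was used. Treatment ran 3 h at 37 C; detection used LiveBLAzer B/G FRET substrate for 2 h at room temperature.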

[17] = cAMP Responsive Elements (CRE) small molecule antagonists, cell-based qHTS assay (AID 1963591; active = well fitted inhibition curve with a large enough effect in the signal ratio in the repeat runs, not every such curve was filed as active; the % refers to the signal ratio)
How it was run: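 HEK293T cells carrying a CRE-driven beta-lactamase reporter receive compound and NKH477 (0.25 uM final) for 3 h. Fluorescence from LiveBLAzer B/G FRET substrate is read after 2 h at room temperature.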

[18] = target: Beta-2 adrenergic receptor (Homo sapiens) (UniProt P07550); assay: Adrenergic beta2 receptor (ADRB2) small molecule antagonists, cell-based qHTS assay (AID 1963592); note: series mostly up to about 92 µM; nearly all actives have a fitted effect of over 50% in size
How it was run: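 Cells (CHO, stable ADRB2 overexpression) incubated 18-20hr at 37C; compounds added from DMSO; agonist mix (1nM isoproterenol, 100uM IBMX, 25uM Ro-20-1724) added; 0.5hr RT; d2-cAMP and anti-cAMP-cryptate added; 1hr RT; 665/615 nm read.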

[19] = target: D(2) dopamine receptor (Homo sapiens) (UniProt P14416); assay: Dopamine D2 receptor (DRD2) small molecule agonists, cell-based qHTS assay (AID 1963594); note: nearly all actives have a fitted effect of over 35% in size
How it was run: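 HEK293 cells stably expressing human DRD2, pre-treated with PDE inhibitor Ro20-1724 (0.1 mM final) and compound 10 min at room temperature, then stimulated with NKH477 (200nM […]) for 30 min. cAMP read by HTRF (665/620 nm).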

[20] = target: D(2) dopamine receptor (Homo sapiens) (UniProt P14416); assay: Dopamine D2 receptor (DRD2) small molecule antagonists, cell-based qHTS assay (AID 1963595; active = well fitted inhibition curve with a large enough effect in the signal ratio in the repeat runs, with a control signal flat; the % refers to the signal ratio)
How it was run: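 DRD2-HEK293; 0.1 mM Ro20-1724; cpd 10 min RT; NKH477 200 nM + quinpirole 12 nM, 30 min RT; HTRF cAMP (cAMP-d2/anti-cAMP cryptate), 665/620 nm ratio after 1 h.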

Sequence of D(2) dopamine receptor (Homo sapiens) (P14416 whole entry, looked up): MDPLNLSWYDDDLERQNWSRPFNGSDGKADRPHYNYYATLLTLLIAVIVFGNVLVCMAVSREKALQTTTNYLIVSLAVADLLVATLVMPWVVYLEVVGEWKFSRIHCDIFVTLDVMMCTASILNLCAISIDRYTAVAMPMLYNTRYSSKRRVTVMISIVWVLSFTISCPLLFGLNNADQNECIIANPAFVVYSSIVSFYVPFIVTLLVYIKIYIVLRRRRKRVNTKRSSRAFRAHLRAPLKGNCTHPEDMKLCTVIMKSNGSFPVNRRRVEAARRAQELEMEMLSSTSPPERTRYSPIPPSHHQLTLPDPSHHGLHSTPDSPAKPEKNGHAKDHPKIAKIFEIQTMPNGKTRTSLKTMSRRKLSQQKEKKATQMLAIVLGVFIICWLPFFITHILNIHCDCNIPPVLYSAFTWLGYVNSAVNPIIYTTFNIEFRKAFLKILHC
Sequence of KiSS-1 receptor (Homo sapiens) (Q969F8 whole entry, looked up): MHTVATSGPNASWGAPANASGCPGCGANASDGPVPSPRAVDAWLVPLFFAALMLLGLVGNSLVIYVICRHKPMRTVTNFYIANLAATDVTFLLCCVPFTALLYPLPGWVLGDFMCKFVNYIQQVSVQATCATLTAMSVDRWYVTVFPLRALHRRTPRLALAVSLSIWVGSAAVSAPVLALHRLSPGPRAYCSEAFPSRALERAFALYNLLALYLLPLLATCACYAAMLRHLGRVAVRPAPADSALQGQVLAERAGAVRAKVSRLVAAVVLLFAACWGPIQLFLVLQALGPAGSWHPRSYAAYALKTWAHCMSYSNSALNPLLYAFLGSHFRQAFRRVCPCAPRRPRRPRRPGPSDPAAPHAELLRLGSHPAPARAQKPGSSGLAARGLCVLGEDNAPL
Sequence of Beta-2 adrenergic receptor (Homo sapiens) (P07550 whole entry, looked up): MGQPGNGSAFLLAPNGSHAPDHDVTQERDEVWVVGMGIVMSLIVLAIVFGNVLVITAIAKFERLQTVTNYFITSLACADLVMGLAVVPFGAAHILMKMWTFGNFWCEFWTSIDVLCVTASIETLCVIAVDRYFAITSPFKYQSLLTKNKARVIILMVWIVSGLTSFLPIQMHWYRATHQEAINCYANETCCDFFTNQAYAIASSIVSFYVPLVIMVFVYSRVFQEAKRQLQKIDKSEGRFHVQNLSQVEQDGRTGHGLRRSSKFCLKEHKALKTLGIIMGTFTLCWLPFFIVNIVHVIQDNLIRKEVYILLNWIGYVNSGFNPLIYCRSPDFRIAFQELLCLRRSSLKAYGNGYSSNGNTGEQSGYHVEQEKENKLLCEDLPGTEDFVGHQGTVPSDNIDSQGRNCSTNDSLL
Sequence of 5-hydroxytryptamine receptor 2A (Homo sapiens) (P28223 whole entry, looked up): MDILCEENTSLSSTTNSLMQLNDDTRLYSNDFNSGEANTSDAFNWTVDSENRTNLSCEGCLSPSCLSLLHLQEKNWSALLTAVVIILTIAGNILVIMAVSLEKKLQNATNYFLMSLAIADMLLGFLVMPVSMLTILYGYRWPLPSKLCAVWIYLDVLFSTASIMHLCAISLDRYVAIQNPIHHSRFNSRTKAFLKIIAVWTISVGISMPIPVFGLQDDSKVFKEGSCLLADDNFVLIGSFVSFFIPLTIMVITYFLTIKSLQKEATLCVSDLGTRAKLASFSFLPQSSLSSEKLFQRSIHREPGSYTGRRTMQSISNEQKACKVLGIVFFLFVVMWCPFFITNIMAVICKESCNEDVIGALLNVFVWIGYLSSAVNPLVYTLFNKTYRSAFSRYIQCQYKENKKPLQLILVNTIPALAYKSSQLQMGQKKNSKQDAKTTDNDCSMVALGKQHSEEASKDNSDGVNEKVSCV
Sequence of Gonadotropin-releasing hormone receptor (Homo sapiens) (P30968 whole entry, looked up): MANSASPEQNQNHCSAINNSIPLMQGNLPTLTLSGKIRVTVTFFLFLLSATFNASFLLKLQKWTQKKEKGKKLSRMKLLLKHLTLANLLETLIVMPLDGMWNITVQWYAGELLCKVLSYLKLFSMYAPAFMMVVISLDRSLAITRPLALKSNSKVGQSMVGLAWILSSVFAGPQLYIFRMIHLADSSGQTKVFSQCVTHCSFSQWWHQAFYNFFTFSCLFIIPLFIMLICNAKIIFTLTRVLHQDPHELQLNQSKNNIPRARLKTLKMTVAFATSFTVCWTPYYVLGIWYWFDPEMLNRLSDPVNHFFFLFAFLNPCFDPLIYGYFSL
Sequence of Muscarinic acetylcholine receptor M1 (Homo sapiens) (P11229 whole entry, looked up): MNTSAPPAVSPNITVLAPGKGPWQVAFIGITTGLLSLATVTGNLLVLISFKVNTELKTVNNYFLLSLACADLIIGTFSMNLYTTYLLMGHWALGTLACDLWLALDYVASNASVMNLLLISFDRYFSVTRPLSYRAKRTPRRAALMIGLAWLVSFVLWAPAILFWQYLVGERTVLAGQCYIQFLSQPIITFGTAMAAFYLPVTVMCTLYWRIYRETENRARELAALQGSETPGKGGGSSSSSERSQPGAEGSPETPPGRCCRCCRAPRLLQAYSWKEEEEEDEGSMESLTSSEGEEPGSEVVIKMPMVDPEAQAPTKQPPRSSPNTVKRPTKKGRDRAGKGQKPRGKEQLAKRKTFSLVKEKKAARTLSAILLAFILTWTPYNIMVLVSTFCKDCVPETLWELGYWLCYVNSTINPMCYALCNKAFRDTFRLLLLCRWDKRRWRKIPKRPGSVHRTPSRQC

Row | SMILES | Potency [1] | Potency [2] | Potency [3] | Potency [4] | Potency [5] | Potency [6] | Potency [7] | Potency [8] | Potency [9] | Potency [10] | Potency [11] | Potency [12] | Potency [13] | Potency [14] | Potency [15] | Potency [16] | Potency [17] | Potency [18] | Potency [19] | Potency [20]
1 | CC(C)(C)C(=O)C1C(=O)c2ccccc2C1=O | inactive | inactive | inactive | inactive | inactive | inactive | inactive | inactive | inactive | inactive | inactive | inactive | inactive | inactive | inactive | inactive | inactive | inactive | inactive | inactive
2 | CCN(CC)CC(=O)Oc1ccc(NC(C)=O)cc1 | inactive | inactive | inactive | inactive | inactive | inactive | inactive | inactive | inactive | inactive | inactive | inactive | inactive | inactive | inactive | inactive | inactive | inactive | inactive | inactive
3 | c1ccc2c(c1)CCc1ccccc1N2 | inactive | 61.4 µM (active) | inactive | inactive | inactive | inactive | inactive | inactive | inactive | inactive | inactive | inactive | inactive | inactive | inactive | inactive | inactive |  | inactive | inactive
4 | C(/C=C/C=C/Nc1ccccc1)=Nc1ccccc1 | inactive | inactive | inactive | inactive | inactive | inactive | inactive | inactive | inactive | inactive | inactive | inactive | inactive | inactive | inactive | inactive | inactive |  |  | inactive
5 | CCCCC(C)C(=O)O (stereo unspecified) | inactive | inactive | inactive | inactive | inactive | inactive | inactive | inactive | inactive | inactive | inactive | inactive | inactive | inactive | inactive | inactive | inactive |  | inactive | inactive
6 | NS(=O)(=O)c1cc2c(cc1C(F)(F)F)NC(Cc1ccccc1)NS2(=O)=O (stereo unspecified) | inactive | inactive | inactive | inactive | inactive | inactive | inactive | inactive | inactive | inactive | inactive | inactive | inactive | inactive | inactive | inactive | inactive |  | inactive | inactive
7 | CN(C)CCCN(C)CCCN(C)C | inactive | inactive | inactive | inactive | inactive | inactive | inactive | inactive | inactive | inactive | inactive | inactive | inactive | inactive | inactive | inactive |  | inactive | inactive | 
8 | COC(=O)c1ccccc1C(=O)O | inactive | inactive | inactive | inactive | inactive | inactive | inactive | inactive | inactive | inactive | inactive | inactive | inactive | inactive | inactive | inactive |  | inactive | inactive | inactive
9 | Cc1ccc(Nc2ccc(O)c3c2C(=O)c2ccccc2C3=O)cc1 | inactive | inactive | inactive | inactive | inactive | inactive | inactive | inactive | inactive | inactive | inactive | inactive | inactive | inactive | inactive | inactive | inactive |  | inactive | inactive
